Screening results: PubChem, National Center for Advancing Translational Sciences (NCATS)
Shown are actives, neighbours in structure and some others; about 19% of the full set was active somewhere.
KB-V1 MDR tox = qHTS assay for MDR1-selective chemotherapeutics: Primary screen using the drug-selected MDR subline cells KB-V1; KB-V1 MDR cells viability, CellTiter-Glo, 72 h; Potency, µM (series often up to 46.1 µM), usual class: cytotoxic; 400,000 compounds, 3.4% hits; AID 1347076, 2019; note: nearly all actives have a fitted effect of over 60% in size
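KB-V1, DMEM (no phenol red) + 10% FBS; cpd pin-transferred, titration series; 72 h, 37 degrees C; CellTiter-Glo, luminescence. Data normalized, curve-fit.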
HT1080 IDH1KD tx = qHTS for induction of synthetic lethality in tumor cells producing 2HG: qHTS for the HT-1080-IDH1KD cell line. Potency, µM (top dose mostly 46.1 µM), usual class: cytotoxic. 360,000 compounds, 2% hits. HT-1080 IDH1 knockdown viability, ATP luminescence, 48 h
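Viability of IDH1-knockdown HT-1080 fibrosarcoma cells was assessed by CellTiter-Glo after 48 h at 37 °C with titrated compound; concentration-effect curves were classified by fit quality and response size.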
HT1080NT lethal = qHTS for induction of synthetic lethality in tumor cells producing 2HG: qHTS for the HT-1080-NT fibrosarcoma cell line | HT-1080-NT fibrosarcoma viability, CellTiter-Glo ATP luminescence, 48 h | Potency, µM (top dose mostly 46.1 µM), most hits filed as cytotoxic | 360,000 compounds, 1.6% hits;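 note: NT is the 2HG producing partner of a matched IDH1 knockdown line; nearly all actives have a fitted effect of over 55% in size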
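A 48-hour cytotoxicity screen used HT-1080-NT cells plated 2 hours before compound delivery. ATP-based CellTiter-Glo luminescence measured viability, normalized to DMSO and no-cell controls.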
TDP1 cell CPT = qHTS for Inhibitors of human tyrosyl-DNA phosphodiesterase 1 (TDP1): qHTS in cells in presence of CPT; chicken DT40 Tdp1-/-;hTDP1 cells + 20 nM CPT, ATP luminescence, 48 h; Potency, µM (titrated, usually from 46.2 µM), usual class: inhibitors; 420,000 compounds, 12% hits; AID 686979, 2013; note: nearly all actives have a fitted effect of over 55% in size
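Chicken DT40 Tdp1-/- cells stably complemented with human TDP1 were seeded at 400 cells/well in medium containing 20 nM camptothecin, exposed to pin-transferred compounds, and grown at 37 °C for at least 48 hr. Viability was read as ATP luminescence.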
DT40 TDP1 no CPT = qHTS for Inhibitors of human tyrosyl-DNA phosphodiesterase 1 (TDP1): qHTS in cells in absence of CPT; DT40 Tdp1-/- hTDP1 cells, no CPT, ATP luminescence, 48 h; 420,000 compounds, 15% hits; AID 686978, 2013; Potency, µM (series often up to 46.2 µM), hits mostly inhibitors; note: nearly all actives have a fitted effect of over 55% in size
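Stably hTDP1-transfected Tdp1-null chicken DT40 cells were treated with library compounds minus camptothecin and grown for at least 48 hr at 37 °C, after which cellular ATP was quantified by luminescence.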
KB-3-1 cytotox = qHTS assay for MDR1-selective chemotherapeutics: Primary screen using the parental adenocarcinoma cell KB-3-1; KB-3-1 viability, CellTiter-Glo ATP luminescence, 72 h; Potency, µM (titrated, usually from 46.1 µM), usual class: cytotoxic; 400,000 compounds, 1.4% hits; AID 1347075, 2019; note: nearly all actives have a fitted effect of over 60% in size
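Cytotoxicity measured as CellTiter-Glo luminescence after 72 h at 37 C. Compound titrations were pinned onto drug-naive KB-3-1 parental adenocarcinoma cells grown in DMEM with 10% FBS, and normalized data fitted to concentration-response curves.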
Large screens that a line does not name were inactive. Calls come from the whole dose curve; as a rule, active = well fitted curve in the direction sought with a large enough effect; inconclusive = small, poorly fitted or top-dose-only effect, or another doubt; inactive = no such curve, though single readings can be large; an effect the other way counts as inactive or inconclusive.

CCCCOc1ccc(C2=NC(c3ccncc3)=Nc3ccc(OCC)cc3N2)cc1	KB-V1 MDR tox inconclusive, TDP1 cell CPT 16µM, DT40 TDP1 no CPT inconclusive (no result: HT1080 IDH1KD tx, HT1080NT lethal)
CNc1cc(F)nc(F)n1	TDP1 cell CPT 18µM, DT40 TDP1 no CPT 16µM
CCN(Cc1ccccc1)C(=O)CCc1nc(-c2ccc(C)cc2)no1	KB-V1 MDR tox inconclusive, TDP1 cell CPT 29µM, DT40 TDP1 no CPT 23µM
COc1ccc(C(CNC(=O)COc2ccccc2C)N2CCCCC2)cc1 (configuration not stated)	TDP1 cell CPT 21µM, DT40 TDP1 no CPT 16µM
COc1ccc2nc(SCC(=O)N3CCCCCC3)c(C#N)cc2c1	KB-V1 MDR tox inconclusive, TDP1 cell CPT inconclusive, DT40 TDP1 no CPT 16µM
O=C(C[C@H]1C[C@H](C(=O)N2CCCCC2)[C@@]2(CCc3ccccc3)c3[nH]c4ccc(Cl)cc4c3CCN2C1=O)NCCc1ccccn1	KB-V1 MDR tox inconclusive, TDP1 cell CPT inconclusive, DT40 TDP1 no CPT 18.4µM
Cc1cc2c(cc1NS(=O)(=O)c1ccc(Br)cc1)n(C)c(=O)c(=O)n2C	TDP1 cell CPT inconclusive, DT40 TDP1 no CPT inconclusive (no result: HT1080 IDH1KD tx, HT1080NT lethal)
CCOc1ccc(Nc2nnc(Cc3ccc(OC)cc3)c(=O)[nH]2)cc1	none
Cc1cc(C)c(NC(=O)CN(C)CC(=O)N(C)CC(=O)Nc2c(Cl)cccc2Cl)c(C)c1	none
COc1cc(/C=C2/SC(=S)N(Cc3ccccc3)C2=O)ccc1OCC(=O)O	none
CCCNC(=O)c1ccc2c(c1)C1C3CCC(C3)C1C(c1ccccc1)N2 (configuration not stated)	KB-V1 MDR tox 20.6µM, TDP1 cell CPT 20.6µM, DT40 TDP1 no CPT inconclusive, KB-3-1 cytotox inconclusive
O=C(CCl)N1c2ccccc2Sc2c1ccc1ccccc21	KB-V1 MDR tox inconclusive, HT1080 IDH1KD tx inconclusive, HT1080NT lethal inconclusive, TDP1 cell CPT 3.7µM, DT40 TDP1 no CPT 5.8µM, KB-3-1 cytotox inconclusive
CCc1ccccc1N1CC(C(=O)Nc2nccs2)CC1=O (configuration not stated)	none
N#CCCN(C(=O)COC(=O)C1CCN(S(=O)(=O)c2cccs2)CC1)c1ccccc1	none
Cc1ccc(S(=O)(=O)N2CCC(C(=O)Nc3ccncc3)CC2)cc1	TDP1 cell CPT inconclusive, DT40 TDP1 no CPT inconclusive
O=C1Nc2cccnc2N(C(=O)CCl)c2ccccc21	KB-V1 MDR tox 16µM, HT1080 IDH1KD tx 16µM, HT1080NT lethal inconclusive, TDP1 cell CPT 3.3µM, DT40 TDP1 no CPT 2.6µM, KB-3-1 cytotox 21µM
CCN(CC)CCn1c(SCC(=O)NCc2ccco2)nc2c(sc3ccccc32)c1=O	TDP1 cell CPT inconclusive, DT40 TDP1 no CPT inconclusive
CCCCS/C(=C(/C#N)C(N)=O)c1cc2c([nH]1)CCCC2	KB-V1 MDR tox inconclusive, TDP1 cell CPT 21µM, DT40 TDP1 no CPT inconclusive, KB-3-1 cytotox inconclusive
COc1ccc(S(=O)(=O)N2CCC(N3CCN(Cc4ccc(F)cc4)C(=O)C3=O)CC2)cc1	none (no result: HT1080 IDH1KD tx, HT1080NT lethal)
C=CCNc1nnc(SC2CC(=O)N(c3ccc(OC)cc3)C2=O)s1 (configuration not stated)	HT1080 IDH1KD tx inconclusive, HT1080NT lethal inconclusive, TDP1 cell CPT 3.66µM, DT40 TDP1 no CPT 4.61µM
CC1(C)C(=O)OC(c2cccn2-c2ccc([N+](=O)[O-])cc2)C(C)(C)C1=O (configuration not stated)	TDP1 cell CPT 15µM, DT40 TDP1 no CPT 23µM
CN(CC(=O)Nc1ccc(Cl)c(C(F)(F)F)c1)C(=O)c1cnccn1	TDP1 cell CPT inconclusive, DT40 TDP1 no CPT inconclusive
COc1ccc2nc(C)cc(Nc3ccc(C)cc3)c2c1	HT1080 IDH1KD tx inconclusive, HT1080NT lethal inconclusive, TDP1 cell CPT 5.8µM, DT40 TDP1 no CPT inconclusive
N#C/C(=C/c1ccc(-c2ccc([N+](=O)[O-])cc2)o1)c1nnc(N2CCOCC2)n1-c1ccccc1	TDP1 cell CPT inconclusive, DT40 TDP1 no CPT inconclusive (no result: KB-V1 MDR tox, KB-3-1 cytotox)
O=c1c2ccccc2nc(/C=C/c2cccc([N+](=O)[O-])c2)n1CCCO	HT1080 IDH1KD tx inconclusive, DT40 TDP1 no CPT inconclusive
O=c1oc(/C=C/c2ccc([N+](=O)[O-])s2)nc2ccccc12	TDP1 cell CPT inconclusive, DT40 TDP1 no CPT inconclusive
COC(=O)N/N=C/c1ccccc1Cl	none
CCN(CC)CCNC(=O)c1ccc(NS(C)(=O)=O)cc1	none (no result: KB-V1 MDR tox, HT1080 IDH1KD tx, HT1080NT lethal, KB-3-1 cytotox)
O=[N+]([O-])c1ccc(C=NN2CCOCC2)s1	TDP1 cell CPT 21µM, DT40 TDP1 no CPT inconclusive
COc1ccccc1CC(=O)Nc1nc(-c2ccc(F)c(F)c2)cs1	KB-V1 MDR tox inconclusive, TDP1 cell CPT inconclusive, DT40 TDP1 no CPT inconclusive
Cc1nc(NC(=O)c2ccc(Cl)cc2)sc1Cc1ccc2c(c1)OCO2	KB-V1 MDR tox 4.6µM, HT1080 IDH1KD tx 6.5µM, HT1080NT lethal 10µM, TDP1 cell CPT 4.1µM, DT40 TDP1 no CPT 3.7µM, KB-3-1 cytotox 9.2µM
COC(=O)N/N=C/c1cn(Cc2ccc(Cl)cc2Cl)c2ccccc12	KB-V1 MDR tox 16.4µM, TDP1 cell CPT inconclusive, DT40 TDP1 no CPT inconclusive, KB-3-1 cytotox inconclusive
